These results are taken from PubChem BioAssay (Tox21).

Structures are written as SMILES. Results filed as inconclusive are left out. The source made the active and inactive calls. The call rests on the fitted dose curve; in most records, active means well fitted curve in the direction sought with a large enough effect in the repeat runs; inconclusive means weak or mixed curves; inactive means no such curve, though single readings can be large; an effect the other way counts as inactive or inconclusive.

Test [1] can be described thus: A CellTox Green Cytotoxicity Assay to monitor cytotoxicity in HEK293 cells - 40 hour (AID 1224871). Further: nearly all actives have a fitted effect of over 45% in size. Further: potency means the concentration at half of the fitted maximal effect. A digest of the protocol:
(§1)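 Each value comes from one timepoint of a single continuous run in which HEK293 cells with CellTox Green were exposed to compound for up to 40 h at 37 C, dye fluorescence rising with cell death.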

Test [2] in a line: qHTS RealTime-Glo MT Cell Viability Assay in HEK293 cells - 16 hour (AID 1224872). Further: nearly all actives have a fitted effect of over 50% in size. Further: potency means the concentration at half of the fitted maximal effect. A digest of the protocol:
(§2)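 Reads taken at 0, 8, 16, 24, 32 and 40 h from the same wells. HEK293 cells (600/well) carried RealTime-Glo reagents from seeding, with compound added after a 5 h settle at 37 C.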
Background: Quantitative high-throughput screening tests each substance at several concentrations.

A short description of test [3]: qHTS RealTime-Glo MT Cell Viability Assay in HepG2 cells - 8 hour (AID 1224873). Further: nearly all actives have a fitted effect of over 55% in size. Further: potency means the concentration at half of the fitted maximal effect. A digest of the protocol: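 HepG2 cells (600/well) mixed with RealTime-Glo MT reagent, settled 5 h at 37 C/5% CO2 before compound addition. Nonlytic NanoLuc luminescence from viable-cell prosubstrate reduction read repeatedly during 40 h treatment at 37 C.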
The nature of test [4]: A CellTox Green Cytotoxicity Assay to monitor cytotoxicity in HEK293 cells - 24 hour (AID 1224875). Further: nearly all actives have a fitted effect of over 45% in size. Further: potency means the concentration at half of the fitted maximal effect. A digest of the protocol: as §1
A short description of test [5]: qHTS RealTime-Glo MT Cell Viability Assay in HepG2 cells - 32 hour (AID 1224877). Further: nearly all actives have a fitted effect of over 55% in size. Further: potency means the concentration at half of the fitted maximal effect. A digest of the protocol: (§3)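 HepG2 suspension premixed with RealTime-Glo reagents is plated at 600 cells per well and left 5 h at 37 C/5% CO2. Compounds in DMSO then go in, and bioluminescence reflecting viable cell number is recorded over 40 h.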
Test [6] is described as follows: A CellTox Green Cytotoxicity Assay to monitor cytotoxicity in HepG2 cells - 24 hour (AID 1224878). Further: nearly all actives have a fitted effect of over 45% in size. Further: potency means the concentration at half of the fitted maximal effect. A digest of the protocol:
(§4)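 Continuous culture of HepG2 cells with a membrane-impermeant DNA dye; rising fluorescence marks dead cells. Compound exposure lasted up to 40 h at 37 C, with reads every 8 h from 0 h.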

Test [7] is described as follows: A CellTox Green Cytotoxicity Assay to monitor cytotoxicity in HepG2 cells - 40 hour (AID 1224879). Further: nearly all actives have a fitted effect of over 40% in size. Further: potency means the concentration at half of the fitted maximal effect. An outline of the steps:
as §4

The nature of test [8]: qHTS RealTime-Glo MT Cell Viability Assay in HEK293 cells - 0 hour (AID 1224880). Further: nearly all actives have a fitted effect of over 45% in size. Further: potency means the concentration at half of the fitted maximal effect. An outline of the steps:
(§5)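 qHTS format; HEK293 cells with NanoLuc/prosubstrate reagent, 37 C/5% CO2 for 5 h pre-dosing; compounds 23 nL in DMSO; luminescence at each time point reflects viable cells.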

Test [9] can be described thus: A CellTox Green Cytotoxicity Assay to monitor cytotoxicity in HepG2 cells - 0 hour (AID 1224882). Further: nearly all actives have a fitted effect of over 35% in size. An outline of the steps:
as §4

A short description of test [10]: A CellTox Green Cytotoxicity Assay to monitor cytotoxicity in HepG2 cells - 32 hour (AID 1224883). Further: nearly all actives have a fitted effect of over 50% in size. Further: potency means the concentration at half of the fitted maximal effect. A digest of the protocol: as §4
Test [11] can be described thus: qHTS RealTime-Glo MT Cell Viability Assay in HepG2 cells - 16 hour (AID 1224885). Further: nearly all actives have a fitted effect of over 50% in size. Further: potency means the concentration at half of the fitted maximal effect. An outline of the steps: as §3
Test [12] can be described thus: qHTS RealTime-Glo MT Cell Viability Assay in HEK293 cells - 24 hour (AID 1224886). Further: nearly all actives have a fitted effect of over 50% in size. Further: potency means the concentration at half of the fitted maximal effect. An outline of the steps: as §2
Test [13] is described as follows: qHTS RealTime-Glo MT Cell Viability Assay in HEK293 cells - 8 hour (AID 1224887). Further: nearly all actives have a fitted effect of over 50% in size. Further: potency means the concentration at half of the fitted maximal effect. A digest of the protocol:
as §5

The nature of test [14]: A CellTox Green Cytotoxicity Assay to monitor cytotoxicity in HEK293 cells - 16 hour (AID 1224888). Further: nearly all actives have a fitted effect of over 35% in size. Further: potency means the concentration at half of the fitted maximal effect. An outline of the steps:
as §1

Test [15] is described as follows: A CellTox Green Cytotoxicity Assay to monitor cytotoxicity in HepG2 cells - 16 hour (AID 1224876). Further: nearly all actives have a fitted effect of over 45% in size. Further: potency means the concentration at half of the fitted maximal effect. An outline of the steps: as §4
The nature of test [16]: A CellTox Green Cytotoxicity Assay to monitor cytotoxicity in HEK293 cells - 32 hour (AID 1224881). Further: nearly all actives have a fitted effect of over 40% in size. Further: potency means the concentration at half of the fitted maximal effect. A digest of the protocol: as §1
Test [17] in a line: qHTS RealTime-Glo MT Cell Viability Assay in HepG2 cells - 0 hour (AID 1224889). Further: nearly all actives have a fitted effect of over 50% in size. Further: potency means the concentration at half of the fitted maximal effect. An outline of the steps: as §3
A short description of test [18]: A CellTox Green Cytotoxicity Assay to monitor cytotoxicity in HepG2 cells - 8 hour (AID 1224890). Further: nearly all actives have a fitted effect of over 45% in size. Further: potency means the concentration at half of the fitted maximal effect. An outline of the steps:
as §4

The nature of test [19]: A CellTox Green Cytotoxicity Assay to monitor cytotoxicity in HEK293 cells - 8 hour (AID 1224884). Further: nearly all actives have a fitted effect of over 35% in size. Further: potency means the concentration at half of the fitted maximal effect. An outline of the steps: as §1
Test [20] can be described thus: qHTS RealTime-Glo MT Cell Viability Assay in HEK293 cells - 40 hour (AID 1224874). Particulars: RealTime-Glo luminescence; max response: stronger effect = lower value. An outline of the steps: as §5

For the compound `CCC(C)Nc1ccc(NC(C)CC)cc1` (stereo not given), the Potency is 12.5 µM (active) in test [1]; 4.45 µM (active) in test [2]; 19.9 µM (active) in test [3]; 17.7 µM (active) in test [4]; 17.7 µM (active) in test [5]; 22.3 µM (active) in test [6]. The Potency was 17.7 µM (active) in test [7]; 19.9 µM (active) in test [8]; 19.9 µM (active) in test [10]; 17.7 µM (active) in [11]; 4.45 µM (active) in [12]; 4.99 µM (active) in [13]. For the same compound, in test [14], the Potency was 39.7 µM (active). For the same compound, the Potency result in test [9] was “inactive”.
Turning to `O=C(OCC1CO1)C1CCCCC1C(=O)OCC1CO1` (stereo not given), the Potency entry in test [1], in test [2], in [3], in test [4], in [15] and in test [5] was “inactive” in each case. The Potency result in test [6], in [7], in test [8], in [16], in [9] and in [10] was “inactive” each time. Also, the Potency entry in test [11], in test [12], in test [13], in [14], in test [17] and in test [18] was “inactive” in each case.
Consider `Cc1oc(-c2ccccc2)nc1CCC(=O)c1ccc(CC2SC(=O)NC2=O)cc1` (stereo not given), for which the Potency result in [1], in [2], in test [3], in test [4], in [15] and in test [5] was “inactive” throughout. Moreover, the Potency entry in test [6], in test [7], in [8], in test [16], in test [10] and in test [19] was “inactive” each time. Besides, the Potency entry in test [11], in test [12], in test [13], in test [14], in test [17] and in test [18] was “inactive” in each case.
`Cc1cc(O)c(C(C)(C)C)cc1C(C)(C)C`: the Potency in test [1] was 24.5 µM (active); in test [2], 19.5 µM (active); in test [3], 38.9 µM (active); in test [4], 24.5 µM (active); in test [15], 21.9 µM (active); in [5], 43.6 µM (active). Also, the Potency in test [6] is 21.9 µM (active); in test [7], 24.5 µM (active); in [10] it was 24.5 µM (active); in test [19], 19.5 µM (active); in test [11], 43.6 µM (active); in [12] it was 19.5 µM (active). Moreover, the results for the Potency in [13], in test [14] and in test [18] were 13.8 µM (active), 34.7 µM (active) and 24.5 µM (active), respectively. Besides, the Potency entry in [8] and in test [9] was “inactive” throughout.
Consider `O=c1[nH]sc2ccccc12`, for which the Potency was 54.9 µM (active) in test [1]; 38.9 µM (active) in test [2]; 34.7 µM (active) in test [3]; 30.9 µM (active) in test [20]; 34.7 µM (active) in test [15]; 21.9 µM (active) in test [5]. Besides, the Potency is 38.9 µM (active) in test [6]; 21.9 µM (active) in test [7]; 54.9 µM (active) in test [16]; 34.7 µM (active) in test [10]; 21.9 µM (active) in test [11]; 38.9 µM (active) in [12]. The Potency in [13] and in test [18] was 49 µM (active) in each case. Moreover, the Potency entry in test [8], in test [9] and in [17] was “inactive” each time.
Take `CCN(C(=O)c1cc(C)cc(OC[C@H](C)Nc2ccncc2)c1)C(C)C`: the Potency result in [1], in test [2], in test [3], in test [4], in test [15] and in test [5] was “inactive” throughout. For the same compound, the Potency result in [6], in test [7], in test [8], in test [16], in test [9] and in [10] was “inactive” in each case. Further, the Potency result in test [19], in [11], in [12], in [13], in [14] and in test [18] was “inactive” each time.
Regarding `CCC(CN)=C(c1ccccc1)c1ccccc1`, the Potency entry in test [1], in [2], in test [3], in test [4], in test [15] and in test [5] was “inactive” in each case. The Potency entry in test [6], in test [16], in test [9], in test [11], in test [12] and in test [13] was “inactive” each time. The Potency result in [14], in test [17] and in test [18] was “inactive” throughout.
With `CS(=O)(=O)CCNCc1ccc(-c2ccc3ncnc(Nc4ccc(OCc5cccc(F)c5)c(Cl)c4)c3c2)o1`, the Potency result in test [1], in test [4], in [15], in test [16], in test [9] and in [19] was “inactive” each time. Also, the Potency entry in test [18] is “inactive”. Moreover, the Potency in test [2] was 19 µM (active); in [3], 23.9 µM (active); in test [8], 0.674 µM (active); in test [11], 21.3 µM (active); in [12] it was 21.3 µM (active); in [13], 21.3 µM (active). Moreover, in [17], the Potency is 8.49 µM (active).
As for `CCCCC(CC)COC(=O)c1ccccc1C(=O)O` (stereo not given), the Potency entry in test [1], in test [2], in [3], in [4], in [15] and in test [5] was “inactive” each time. In addition, the Potency entry in test [6], in [7], in test [8], in test [16], in test [9] and in test [10] was “inactive” each time. In addition, the Potency entry in test [11], in test [13] and in [18] was “inactive” in each case.
`O=C(c1ccc(F)cc1)C1CCN(CCn2c(=O)[nH]c3ccccc3c2=O)CC1`: the Potency result in test [1], in [3], in test [4], in [15], in [5] and in [6] was “inactive” throughout. The Potency entry in test [8], in test [10], in [19], in [11] and in [14] was “inactive” in each case. Moreover, the Potency in test [2] was 8.49 µM (active); in test [12], 9.52 µM (active); in test [13], 9.52 µM (active).
As to `O=C(O)c1cc(O)c2c(c1)C(=O)c1cccc(O)c1C2=O`, the Potency entry in [1], in test [2], in test [3], in test [4], in test [15] and in test [5] was “inactive” each time. For the same compound, the Potency result in [6], in [7], in [8], in test [16], in [9] and in test [10] was “inactive” each time. Also, the Potency result in test [19], in test [11], in test [12], in test [13], in [14] and in [17] was “inactive” throughout. In [18], the Potency result was “inactive”.
Turning to `CCOC(=O)O[C@]1(C(=O)OCCl)CC[C@H]2[C@@H]3CCC4=CC(=O)C=C[C@]4(C)[C@H]3[C@@H](O)C[C@@]21C`, the Potency entry in test [1], in [2], in [3], in test [4], in test [15] and in test [5] was “inactive” each time. Further, the Potency entry in test [6], in [7], in test [16], in test [9], in test [10] and in [19] was “inactive” each time. In addition, the Potency result in test [13], in test [14] and in test [18] was “inactive” throughout. For the same compound, in [17], the Potency was 3.38 µM (active).
